Results taken from PubChem BioAssay (NCATS).
A number with no mark means an inactive call. Calls follow the shape of the full dose curve.

Target: Tumor susceptibility gene 101 protein (Homo sapiens) (UniProt Q99816)
Assay: qHTS Validation Assay for Iinhibitors of HIV-1 Budding by Blocking the Interaction of PTAP/TSG101 (AID 485342); also: 0% is about no effect
Conditions: TSG101-PTAP binding, fluorescence polarization, 4-point titration; series mostly up to 115 µM; fluorescence change: at the top concentration
Excerpt: NIH Molecular Libraries Probe Production Network [MLPCN]
NIH Chemical Genomics Center [NCGC]
PI Name: Dr. Eric Freed, NCI
Stages of the HIV-1 replication cycle, specifically virus assembly and release, provide underexploited targets for the development of novel antiviral inhibitors. The late stages of HIV-1 replication are mediated by the Gag precursor protein, Pr55Gag. Expression of Pr55Gag is both necessary and sufficient for the production of virus-like particles from Gag-expressing cells. The Gag protein hijacks key host proteins involved in endocytic machinery of the host cell to promote endosomal processing and viral budding. The budding process requires a direct interaction between a […] (PTAP) motif in the p6 domain of Gag and the cellular endosomal sorting protein known as Tsg101. In this way, the Gag PTAP motif promotes the host cells to recruit viral particles to the plasma membrane where the new viral particles are released, effectively turning the host cells into viral factories. A fluorescence anisotropy assay has been developed to quantitatively measure the PTAP-Tsg101 interaction which can be used to screen for inhibitors of this interaction.
NCGC Assay Protocol Summary:
Two uL of the Tsg101 binding domain in buffer (10 mM HEPES pH 7.5; 0.15 M NaCl, 0.01% Tween 20; 3 mM EDTA;0.1 mM TCEP) was dispensed into Greiner black MB 1536-well plates (final concentration 10 uM). Then, 23 nL of compounds or DMSO were delivered to each well using a pin tool. Finally, 2 uL of a FITC-labeled peptide containing the PTAP motif (1) in the same buffer was dispensed (50 nM final concentration) and the binding was allowed to proceed for 20 min. at r.t. Fluorescent polarization was determined using FITC excitation and polarized emission filters on a Perkin Elmer Viewlux.
Keywords: Tsg101, PTAP, Gag, HIV, fluorescent polarization, MLSMR, MLPCN, NIH Roadmap, qHTS, NCGC

Chain of Tumor susceptibility gene 101 protein (Homo sapiens) (Q99816 whole entry, looked up): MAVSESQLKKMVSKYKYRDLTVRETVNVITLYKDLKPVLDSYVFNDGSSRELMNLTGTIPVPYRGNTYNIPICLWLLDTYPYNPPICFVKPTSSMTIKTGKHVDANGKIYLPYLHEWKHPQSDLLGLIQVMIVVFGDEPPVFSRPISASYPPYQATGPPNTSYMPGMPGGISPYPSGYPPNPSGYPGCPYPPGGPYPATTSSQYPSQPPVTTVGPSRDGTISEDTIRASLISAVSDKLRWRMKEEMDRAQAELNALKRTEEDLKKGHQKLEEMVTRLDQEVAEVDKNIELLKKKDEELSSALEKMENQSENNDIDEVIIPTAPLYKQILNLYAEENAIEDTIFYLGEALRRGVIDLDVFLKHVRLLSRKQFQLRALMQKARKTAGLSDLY

Compound | fluorescence change
Cc1nc(N=Nc2ccc(S(=O)(=O)O)cc2S(=O)(=O)O)c(COP(=O)(O)O)c(C=O)c1O | 6.19%
COc1ccc2c(c1)c(CC(=O)O)c(C)n2C(=O)c1ccccc1 | 6.37%
S=C(S)N1CCCC1 | 2.88%
C[C@H]1CC2C3CCC4=CC(=O)C=C[C@]4(C)[C@@]3(Cl)[C@@H](O)C[C@]2(C)[C@@]1(O)C(=O)CO (stereo not given in full) | 3.71%
[N-]=[N+]=Nc1ccc(C(=O)CSC[C@H](NC(=O)CC[C@H](N)C(=O)O)C(=O)NCC(=O)O)cc1 | -19.1%
N[C@H](C(=O)O)[C@H]1C[C@@H]1C(=O)O | 10.2%
NCCCCN | 2.49%
O=C(O)/C=C/c1cnc[nH]1 | 4.58%
Cn1c(=O)[nH]c2ncn(C)c2c1=O | 1.76%
C=CC[C@H](N)C(=O)O | -4.7%
O=c1ccn([C@@H]2O[C@H](COP(=O)(O)OP(=O)(O)O)[C@@H](O)[C@H]2O)c(=O)[nH]1 | 1.49%
N#C/C(=C\c1ccc(O)c(O)c1)C(=O)NCCCNC(=O)/C(C#N)=C/c1ccc(O)c(O)c1 | -9.62%
CC(=O)C(C)=O | 3.91%
COC(=O)C(N)Cc1ccc(Cl)cc1 (stereo not given) | -0.074%
Cn1c(=O)c2c(nc(/C=C/c3cccc(Cl)c3)n2C)n(C)c1=O | 3.17%
CC(N)(Cc1ccc(O)c(O)c1)C(=O)O (stereo not given) | -1.58%
O=C(O)C1=CCNCC1 | -5.11%
Oc1cc2c(cc1O)C(c1ccccc1)CNCC2 (stereo not given) | 0.447%
CCCOC(=O)c1c(-c2ccccc2)nc(CC)c(C(=O)SCC)c1CCC | -5.38%
NC(N)=NC(N)=Nc1cccc(Cl)c1 | 4.05%

Compound | fluorescence change
CN1CCC2(CCN3CCc4c(oc5ccccc45)C3C2)N(C)C1=O (stereo not given) | 2.33%
NCC(O)c1ccc(O)c(O)c1 (stereo not given) | 3.59%
OC[C@H]1O[C@H](n2cnc3c(N[C@H]4CCC[C@@H]4O)ncnc32)[C@H](O)[C@@H]1O | 2.02%
CCCCCCCCCC(=O)NC(CN1CCOCC1)[C@H](O)c1ccccc1 (stereo not given in full) | -4.36%
CC(C)NC[C@H](O)COc1ccc(CC(N)=O)cc1 | 3.51%
Nc1ncnc2c1ncn2C1CCCC1 | 2.7%
Cc1nc(N=Nc2cc(S(=O)(=O)O)c3cc([N+](=O)[O-])cc(S(=O)(=O)O)c3c2)c(COP(=O)(O)O)c(C=O)c1O | 0.935%
O=c1onc2n1-c1cc(Br)ccc1OC2 | -6.11%
N[C@@H](Cc1ccc(O)c(I)c1)C(=O)O | -4.76%
NCC(O)C1CCCCCCC1 (stereo not given) | 3.63%
Cc1cccc(C(=O)NCN2CCN(c3ccccc3C#N)CC2)c1 | -2.32%
O=C(O)c1cccnc1C(=O)O | 5.01%
CN1CC(O)C(O)C(O)C1CO (stereo not given) | 0.648%
C[C@H](O)C(=O)C1=Nc2c(nc(N)[nH]c2=O)NC1 | 2.75%
C=CC1(C)CC(=O)C2(O)C(C)(O1)C(OC(C)=O)C(O)C1C(C)(C)CCC(O)C12C (stereo not given) | -6.01%
CCCCCCC(=O)OC1CC(C)(C)NC(C)(C)C1 | -1.99%
CC1CCN(CC[C@H]2CCCN2S(=O)(=O)c2cccc(O)c2)CC1 | 4.83%
O=C(O)c1ccccc1Nc1ccccc1 | -2.85%
Cc1nc2c(OCc3ccccc3)cccn2c1CC#N | 11.5%
NCCC1CCCC(CCN)N1 (stereo not given) | 1.96%
